SW480 rerep: inducers of DNA re-replication in SW480 colon cancer cells; Potency, µM (series often up to 46.1 µM), for inactives: at the highest dose re-replication activation, actives largely listed as activators; SW480 DNA re-replication, Hoechst DNA content imaging, 48 h; actives 1.8% (n = 340,000); note: potency is the fitted concentration of half-maximal effect; % of control where 0% means no effect; nearly all actives have a fitted effect of over 55% in size
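Compounds, transferred as 23 nL by pin tool, were incubated with cells for 48 hr; DNA content per nucleus was then quantified by Hoechst staining and fluorescence plate imaging.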
MCF10A rerep: DNA re-replication induction in MCF 10a cells; MCF 10A DNA re-replication, Hoechst nuclear intensity, 48 h; Potency, µM (doses to about 46.1 µM), inactives show at the top dose activity, positive = re-replication, usual class: activators; actives 2.9% (n = 350,000); AID 624296; note: potency is the fitted concentration of half-maximal effect; % of control where 0% means no effect; nearly all actives have a fitted effect of over 50% in size
IL1B secr inh: blocks inflammasome-driven IL-1 beta release; actives 4.7% (n = 360,000); activity change, % at 57.5 µM; THP-1 LPS/ATP IL-1B secretion, AlphaLISA, 16 h; stronger effect = lower value; AID 743279; in the data active = activity change below about -50%; inconclusive = mostly about -30% to -49%; note: % is set by controls: 0 for no effect and ±100 for the full control effect
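Secreted IL-1B measured by AlphaLISA bead assay after 16 h compound exposure of THP-1 cells; compounds (final up to 57.5 uM) added 1 h before LPS (250 ng/mL) and ATP (1.25 mM) stimulation; lower signal means less secretion.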
Gal4-VP16 FLuc: Gal4-VP16 reporter inhibition counter-screen; Drosophila S2 Gal4-VP16 UAS-luciferase, luminescence, 20 h; Potency, µM (series often up to 53.6 µM), for inactives: at the highest dose activity, negative = inhibition, actives largely listed as inhibitors; actives 3.5% (n = 310,000); AID 2546;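 note: Gal4-VP16 expression switched on by copper sulfate through the metallothionein promoter; potency is the fitted concentration of half-maximal effect; % is set by controls: 0 for no effect and ±100 for the full control effect; nearly all actives have a fitted effect of over 50% in size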
RORgamma inh: ROR gamma (mouse) transcription inhibition; P51450; Drosophila S2 Gal4-RORgamma UAS-luciferase reporter, 20 h; Potency, µM (titrated, usually from 53.6 µM), inactives show at the highest dose activity change, negative = inhibition, usual class: inhibitors; actives 5.4% (n = 310,000); AID 2551; note: potency is the fitted concentration of half-maximal effect; % is set by controls: 0 for no effect and ±100 for the full control effect; nearly all actives have a fitted effect of over 60% in size
Target sequence (P51450 whole entry, looked up, the tested form may be a part): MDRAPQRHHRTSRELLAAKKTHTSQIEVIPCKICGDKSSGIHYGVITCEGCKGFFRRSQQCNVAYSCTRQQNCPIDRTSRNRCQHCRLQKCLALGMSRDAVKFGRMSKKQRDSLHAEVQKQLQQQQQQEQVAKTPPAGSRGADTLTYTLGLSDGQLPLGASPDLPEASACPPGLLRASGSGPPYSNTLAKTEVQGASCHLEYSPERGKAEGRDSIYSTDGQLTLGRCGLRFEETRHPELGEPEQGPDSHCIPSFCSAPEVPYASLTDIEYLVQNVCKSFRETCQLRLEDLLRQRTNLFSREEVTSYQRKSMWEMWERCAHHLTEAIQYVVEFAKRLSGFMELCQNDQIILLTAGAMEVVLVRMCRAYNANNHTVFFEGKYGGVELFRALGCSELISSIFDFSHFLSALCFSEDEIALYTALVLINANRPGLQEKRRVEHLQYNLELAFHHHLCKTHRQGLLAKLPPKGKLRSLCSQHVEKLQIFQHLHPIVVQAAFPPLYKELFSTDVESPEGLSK
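Read-out: Photinus luciferase luminescence; inhibitors lower reporter signal. Insect Schneider cells with Gal4-ROR gamma fusion under metallothionein promoter, UAS reporter; 700 uM final copper sulfate induction, 20 hr, ambient temperature.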
* marks the source's active call; other numbers are inactive results; u = inconclusive; x = no result shown; ! = not active in a repeat; [ ] = another dose, or the depositor's remark. Rows were chosen to be rich in hits. Some 11% of all compounds tested hit in one or more screens of this group. Unless noted, calls come from the whole dose curve; as a rule, active = well fitted curve in the direction sought with a large enough effect; inconclusive = small, poorly fitted or top-dose-only effect, or another doubt; inactive = no such curve, though single readings can be large; an effect the other way counts as inactive or inconclusive.

SMILES | SW480 rerep | MCF10A rerep | IL1B secr inh | Gal4-VP16 FLuc | RORgamma inh
O=C(CN1C(=O)c2ccccc2C1=O)Oc1ccc(F)cc1 | x | x | x | 2% | -20%
Nc1ccc(-c2nc3ccc(N)cc3s2)cc1 | u | u | -80* | 7.9µM* | u
CNc1nc(-c2cccnc2)nc2ccccc12 | x | x | x | u | 4%
C[C@H](CO)N1C[C@H](C)[C@@H](CN(C)C(=O)Nc2ccc3c(c2)OCO3)Oc2ccc(NS(=O)(=O)c3ccccc3)cc2C1=O | -1% | -5% | 31 | x | x
Cc1cc(C(=O)N/N=C/c2ccc(-c3ccc([N+](=O)[O-])cc3Cl)o2)n[nH]1 | 18µM* | 18µM* | -24 | -15% | -29%
O=C(/C=C/c1cccc(C(F)(F)F)c1)Nc1cccc(C(F)(F)F)c1 | -1% | 12% | -92* | u | u
C[C@H](NC(=O)NCc1ccc(F)cc1)C(=O)O | u | -9% | -7 | -8% | 3%
Cc1ccc(C)c(NC(=S)N2CCC(c3nc4ccccc4s3)CC2)c1 | 7% | -4% | -28 | 6.3µM* | 2.8µM*
CC(C)CC(NC(=O)CCl)c1ccccc1 (stereo unspecified) | 14% | 13% | -6 | -7% | -19%
CC(NC(=O)CCl)c1ccc(Cl)c(Cl)c1 (stereo unspecified) | u | u | -103* | 5% | -38%
Cc1ccc(C)c(OCCCC(C)(C)C(=O)O)c1 | 1% | -3% | 0 | 20µM*! | -5%
CCC(=O)NC(c1ccc(Cl)cc1Cl)c1ccc2cccnc2c1O (stereo unspecified) | 0.52µM* | u | -85* | u | -1%[1.91 µM]
Cc1ccc(NC(=O)Nc2ccc(C(=O)N3CCOCC3)cc2)cc1 | -8% | 2% | -10 | -26% | -2%
N#CCCn1nc(-c2ccccc2)cc1Nc1ccccc1NC(=O)c1cccs1 | 3% | 5% | -60* | -12% | u
COC(C)(C)[C@@H](O)COc1c2ccoc2cc2oc(=O)ccc12 | -6% | 0% | -2 | x | x
CCCCn1c(=N)n(CC(=O)c2ccc([N+](=O)[O-])cc2)c2ccccc21 | x | x | x | -17% | 1.3µM*
CC(C)(C)OC(=O)NCCCC[C@H](NC(=O)c1nc[nH]c1C(=O)NC1CCN(C(=O)OC(C)(C)C)CC1)C(=O)OC(C)(C)C | 6% | 20% | u | u | 11µM*
C[C@H](O)[C@@H]1C(=O)N2C(C(=O)O)=C(SCCN=CN)C[C@@H]12 | -3%[20.6 µM] | 4%[20.6 µM] | x | 8%[17 µM] | 4%[2.98 µM]
CN(C)c1ncnc2c1ncn2[C@H]1CN(C2CCCC2)C[C@@H](CO)O1 | x | x | 9 | x | x
COc1ccc(CCNC(=S)NCc2ccc(Cl)c(Cl)c2)cc1OC | 1% | 13µM* | -85* | -4% | u
COc1ccc(NC2CCCN(C(=O)CSc3ccccc3)C2)cc1OC (stereo unspecified) | -1% | 4% | -11 | 1% | -2%
COc1ccc(C(CNC(=O)CCNS(=O)(=O)c2ccc(C)cc2)N2CCOCC2)cc1 (stereo unspecified) | 5.2µM* | 12% | -18 | x | x
O=C(/C=C/c1ccc(O)cc1)c1cccs1 | x | x | x | -3% | 14µM*
CC(C)(C)OC(=O)CNC(=O)c1nc[nH]c1C(=O)NCc1ccc(CNC(=O)OC(C)(C)C)cc1 | -5% | u | 4 | u | u
Cc1c(NC(=O)c2c(N)n(-c3ccccc3)c3nc4ccccc4nc23)c(=O)n(-c2ccccc2)n1C | x | x | x | -1% | 1%
SMILES | SW480 rerep | MCF10A rerep | IL1B secr inh | Gal4-VP16 FLuc | RORgamma inh
COC(=O)N1CCC2(CC1)CN(c1ccccn1)C2 | x | x | x | -1% | -7%
Oc1ccc(-c2csc(-c3cccnc3)n2)cc1O | u | -16% | -78* | 5% | 3%
Cc1ccc([C@H]2N[C@]3(CCCN(Cc4ccc(Cl)cc4)C3=O)[C@H]3C(=O)N(Cc4ccccc4)C(=O)[C@@H]23)cc1 | x | x | -27 | x | x
Cc1ccc(CNC(=O)NC2CCCCC2)cc1 | -18% | 1% | -23 | 5% | 30%
Cc1c([N+](=O)[O-])c([N+](=O)[O-])nn1CC(=O)NCCc1ccccc1 | -4% | 0% | -90* | u | -27%
CC1CCC2C(C1)OS(=O)(=O)NC2(C)C (stereo unspecified) | x | x | x | -4% | -13%
COc1ccc(-c2csc(N(CC3CCCO3)C(=O)c3ccco3)n2)cc1 (stereo unspecified) | u | 16µM* | -15 | -2% | 4%
Cc1ccc(NC(=S)NCC2CCCO2)c(OC(F)F)c1 (stereo unspecified) | -10% | -3% | -13 | u | 11µM*
C[C@H](NC(=O)c1nc[nH]c1C(=O)NC1CCN(C(=O)OC(C)(C)C)CC1)C(=O)OC(C)(C)C | 0.16µM* | -1% | -5 | 11µM* | u
CCNC(=S)NN=C1CCC(C(C)(C)C)CC1 (stereo unspecified) | 8% | 14% | -19 | 3% | 8.9µM*
Cc1coc2cc3oc(=O)c(CCC(=O)N4CCC(C(=O)O)(c5ccccc5)CC4)c(C)c3cc12 | -8% | 0% | 45 | 1% | -22%
CCNC(=S)N(CCCN(C)C)Cc1cc2cc3c(cc2[nH]c1=O)OCCO3 | -4% | 3% | -13 | -4% | -2%
O=C(O)CSCC(=O)N1N=C2/C(=C/c3ccccc3)CCCC2C1c1ccccc1 (stereo unspecified) | -3% | -10% | 2 | -12% | 1%
CC(C)(C)c1ccc(C(=O)Nc2nnc(C3=COCCO3)o2)cc1 | 13% | u | -1 | u | 0.18µM*
Fc1ccc(CNC(=S)NCc2ccccc2)cc1 | -1% | 10% | -21 | u | 11µM*
C=CCNC(=S)N/N=C(\C)c1ccc(-n2ccnc2)cc1 | u | u | u | 7.1µM* | 3.2µM*
COCCN(C(=S)Nc1cc(C)cc(C)c1)C(C)c1cccs1 (stereo unspecified) | 5% | 0% | -10 | 22µM* | 10µM*
CC(C)=CCC/C(C)=C/CNC(=O)C[C@H]1C[C@H](C(=O)N(C(C)C)C(C)C)[C@@]2(C)c3[nH]c4cc(-c5ccco5)ccc4c3CCN2C1=O | 0%[9.22 µM] | u | -65* | x | x
CC(C)C[C@H](NC(=O)CN(C)C(=O)[C@H](Cc1ccccc1)NC(=O)[C@H](Cc1ccccc1)NC(=O)[C@H](CCC(N)=O)NC(=O)[C@H](CCC(N)=O)NC(=O)[C@@H]1CCCN1C(=O)[C@H](CCCCN)NC(=O)[C@@H]1CCCN1C(=O)[C@@H](N)CCCN=C(N)N)C(=O)N[C@@H](CCS(C)(=O)=O)C(N)=O | x | x | x | 5% | -3%
CCCCC1CC(=O)NC1(C(=O)OCC)C(=O)OCC (stereo unspecified) | 1% | -1% | u | x | x
CC(C)N(CC(N)=O)c1ncnc2sc(-c3ccccc3)cc12 | -3% | -2% | x | -7% | 16%
Cc1ccc(C(=O)N2CCCC(C(=O)c3ccc(Cl)cc3C)C2)cn1 (stereo unspecified) | -18% | 1% | 1 | 5% | 28%
C=CCn1c(-c2ccccc2)c[nH]c1=S | u | 20% | -1 | u | -29%
COc1ccc(CCN2CC(C(=O)NCCCc3ccncc3)CCC2=O)cc1 (stereo unspecified) | x | x | -21 | x | x
Cc1ccc2c(c1)C1CN(C)CCC1N2C(=O)COc1ccccc1F (stereo unspecified) | -4% | 10% | -12 | 1% | -1%

Assay outcomes deposited in PubChem by National Center for Advancing Translational Sciences (NCATS).
